target: WDR38; assay: pooled miR-30 sensor sort-seq; sequence = guide strand; conditions: shRNA
Also: reference of the scale not given here.

Sequence	sensor-assay potency score (higher = more potent)
TGAGCCTGTGAGCAGCATCTGG	-1.58
TTGACCATGCGGGAATAGCCGG	-1.06
TAGTCTGATCGGCAGCTCCAGA	-1.14
ATATTTGACGTCTAGTCTGATC	-0.981
TTTCCTGTGTTGCAGTCCCAGA	-1.04
TTCTGAGCCTGTGAGCAGCATC	-1.23
TTGGTGACCCTTCAGGACCCGC	-1.34
TTGACGTCTAGTCTGATCGGCA	-0.321
TTCAGTTGGATAAGCAGGCTGC	-0.0722
TGACCGTCTCCACACTCCGTTG	-1.74
TTTCACTCTCCGCACGGCCAGC	-1.51
TTTGACGTCTAGTCTGATCGGC	1.06

target: WDR59; assay: as above; conditions: shRNA

Sequence	sensor-assay potency score (higher = more potent)
TACTAGAATTTTATTAGCCAAG	-1.53
TTGCAGATGGCACACTGCGTGC	-1.5
TTGATCTGTCGATTGCCAGAGT	-0.462
ATAGACAACACACAAAGCGCAG	-1.07
TTCACCAGCATCTTGACACGAT	0.208
TTACTTTTCCATCGTCTTGATT	-0.978
TAACCTGCTCCGCAGAACCTGG	-1.45
TTCAGCTCGCTTCTCTCTCAGA	-0.891
